The entries come from a sample that favours hits as a whole.
HT1080 IDH1KD tx: HT-1080 IDH1 knockdown cell toxicity (counter line); Potency, µM (highest dose often 46.1 µM), inactives show at the highest dose activity, negative = toxicity, actives largely listed as cytotoxic; actives 2% (n = 360,000); HT-1080 IDH1 knockdown viability, ATP luminescence, 48 h;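 note: potency is the fitted concentration of half-maximal effect; 0% = DMSO wells and -100% = cell-free medium wells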
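Cytotoxicity counter-line: IDH1KD HT-1080, 48 h, CellTiter-Glo. Curves classed by r2, magnitude and activity.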
IL-1B inflam inh: inhibitors of inflammasome signaling (IL-1 beta secretion); THP-1 LPS/ATP IL-1B secretion, AlphaLISA, 16 h; stronger effect = lower value; activity change, % at 57.5 µM; actives 4.7% (n = 360,000); in the data active = activity change below about -50%; inconclusive = mostly about -30% to -49%
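THP-1 cells pretreated 1 hr with compounds (up to 57.5 uM final), then stimulated with LPS (250 ng/mL final) plus ATP (1.25 mM final); secreted IL-1B measured by AlphaLISA after 16 hr, decreased signal indicating inhibition.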
DT40 TDP1 CPT: DT40-hTDP1 cell growth loss with CPT. AID 686979. actives 12% (n = 420,000). chicken DT40 Tdp1-/-;hTDP1 cells + 20 nM CPT, ATP luminescence, 48 h. Potency, µM (doses to about 46.2 µM), for the others: at the highest dose activity change, negative = growth inhibition, usual class: inhibitors; note: potency is the fitted concentration of half-maximal effect; nearly all actives have a fitted effect of over 55% in size
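Cell growth measured by CellTiter-Glo luminescence after a minimum 48 h, 37 C compound exposure with 20 nM CPT in Tdp1-knockout DT40 cells stably expressing hTDP1, seeded 400/well; qHTS titration format.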
HT1080-NT tox: kills 2HG-producing HT-1080-NT fibrosarcoma cells; HT-1080-NT fibrosarcoma viability, CellTiter-Glo ATP luminescence, 48 h; Potency, µM (series often up to 46.1 µM), without a hit: top-dose activity, negative = less viability, most hits filed as cytotoxic; actives 1.6% (n = 360,000);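 note: NT is the 2HG producing partner of a matched IDH1 knockdown line; potency is the fitted concentration of half-maximal effect; 0% = DMSO-treated cells and -100% = media-only wells without cells; nearly all actives have a fitted effect of over 55% in size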
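Compounds were tested in concentration-response format on HT-1080-NT cells for 48 hours at 37 degrees C. Cell viability came from CellTiter-Glo luminescence; curves were classified by r2, response magnitude and activity.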
12-LOX inh: inhibitors of human 12S-lipoxygenase ALOX12; AID 1671190; actives 1.1% (n = 580,000); Potency, µM (top dose mostly 108 µM), inactives show at the top dose activity change, negative = inhibition, most hits filed as inhibitors; P18054; purified 12hLO, xylenol orange hydroperoxide absorbance; note: potency is the fitted concentration of half-maximal effect
Target sequence (P18054 whole entry, looked up): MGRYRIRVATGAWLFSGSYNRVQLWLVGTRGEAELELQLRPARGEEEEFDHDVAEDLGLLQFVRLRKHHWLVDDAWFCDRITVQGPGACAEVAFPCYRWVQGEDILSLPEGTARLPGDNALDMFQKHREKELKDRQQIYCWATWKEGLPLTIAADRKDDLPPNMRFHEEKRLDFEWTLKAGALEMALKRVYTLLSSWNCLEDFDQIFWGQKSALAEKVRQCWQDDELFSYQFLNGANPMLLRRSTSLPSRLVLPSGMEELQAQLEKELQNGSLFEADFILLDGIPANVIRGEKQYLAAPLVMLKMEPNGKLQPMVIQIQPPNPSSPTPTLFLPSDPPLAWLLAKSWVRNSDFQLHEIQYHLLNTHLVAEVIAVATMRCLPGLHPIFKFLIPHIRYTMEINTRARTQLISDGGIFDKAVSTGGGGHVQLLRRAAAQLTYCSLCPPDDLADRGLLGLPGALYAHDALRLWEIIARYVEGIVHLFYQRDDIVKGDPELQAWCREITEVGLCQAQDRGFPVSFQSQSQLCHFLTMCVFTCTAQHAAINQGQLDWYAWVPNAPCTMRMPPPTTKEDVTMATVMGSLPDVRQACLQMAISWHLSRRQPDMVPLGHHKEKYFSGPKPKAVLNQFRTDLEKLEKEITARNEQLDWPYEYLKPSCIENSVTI
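Purified human 12hLO (150 nM final) in 25 mM Hepes, 0.01% Triton X-100, pH 7.0 was preincubated 15 min at room temperature with compound. Then 40 uM arachidonic acid was added, 30 min. Hydroperoxide was read by Fe-XO absorbance ratio 573/405 nm.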
TDP1 cell noCPT: qHTS for Inhibitors of human tyrosyl-DNA phosphodiesterase 1 (TDP1): qHTS in cells in absence of CPT; Potency, µM (series often up to 46.2 µM), for inactives: at the highest dose activity change, negative = growth inhibition, most hits filed as inhibitors; actives 15% (n = 420,000); DT40 Tdp1-/- hTDP1 cells, no CPT, ATP luminescence, 48 h; note: potency is the fitted concentration of half-maximal effect; nearly all actives have a fitted effect of over 55% in size
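No-CPT arm: Tdp1-/-;hTDP1 DT40 cells (400/well) plus compounds, incubated ≥48 hr at 37 °C. Readout CellTiter-Glo luminescence.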
Active calls of the source: *; ? = inconclusive; . = not tested or not shown; [ ] = remark or other dose. Unless noted, calls come from the whole dose curve; as a rule, active = well fitted curve in the direction sought with a large enough effect; inconclusive = small, poorly fitted or top-dose-only effect, or another doubt; inactive = no such curve, though single readings can be large; an effect the other way counts as inactive or inconclusive. Unless noted, % is set by controls: 0 for no effect and ±100 for the full control effect.

SMILES	HT1080 IDH1KD tx	IL-1B inflam inh	DT40 TDP1 CPT	HT1080-NT tox	12-LOX inh	TDP1 cell noCPT
COc1ccccc1C(c1nnnn1C(C)(C)C)N1CCCc2ccccc21 (centres undefined)	10%	-9	?	-2%	326%	?
CCCSCCCNC(=O)C1CCN(C(=O)c2cc3sccc3n2C)CC1	.	.	21µM*	.	-4%	21µM*
COc1ccc(-c2ccnc(-c3ccncc3)n2)cc1	-5%	16	?	-11%	?	16µM*
COc1ccccc1C(=O)N(CCN(C)C)c1nc2cc(C)cc(C)c2s1	0%	0	?	1%	?	26µM*
COc1ccccc1C1=NC(C(F)(F)F)(C(F)(F)F)N=C(N(C)C)O1	.	.	.	.	13%	.
COc1ccc(-c2n[nH]c3c2CN(C(=O)c2ccc(OC)c(OC)c2)CC3)cc1	21µM*	1	8.2µM*	-27%	-7%	8.2µM*
Cc1cccc(C)c1N=Cc1c(O)n(-c2nccs2)c(=O)c2ccccc12	1%	-50*	15µM*	-5%	.	21µM*
FC(F)(F)c1cccc(N=c2cc(-c3ccccc3)oc3ccc(Cl)cc23)c1	.	.	.	.	5%	.
CC(C)(CNC(=S)NC1CC2CCC1C2)N1CCOCC1 (centres undefined)	.	.	.	.	13%	.
CC(OC(=O)c1ccc2ccccc2c1)C(=O)N(C)Cc1ccccc1 (centres undefined)	-10%	2	?	-5%	?	21µM*
Cc1cc(-c2ccc(S(=O)(=O)Nc3cccc(Cl)c3C)cc2)on1	.	.	6.5µM*	.	-29%	6.5µM*
CCOC(=O)C1CCN(c2ncnc3cc(OC)c(OC)cc23)CC1	-1%	-19	?	1%	0%	21µM*
Cc1cc(NC(=O)C(C)C)ccc1Br	.	.	.	.	17%	.
CC(C)CC(=O)Nc1ccc2oc(-c3ccc(F)cc3)nc2c1	.	.	.	.	2%	.
Cn1cc(C(=O)NCc2ccc(F)cc2)c(=O)c2cc(S(=O)(=O)N3CCCCC3)ccc21	-4%	?	23µM*	0%	-25%	16µM*
CC1(C)CC(=O)C2=C(C1)OC(N)=C(C#N)C21C(=O)N(Cc2ccccc2Cl)c2ccccc21 (centres undefined)	1%	0	?	-1%	163%	23µM*
CC(=O)CC1(O)C(=O)Nc2ccccc21 (centres undefined)	-10%	11	-4%	8%	18%	12%
COc1ccc(C(=O)c2cnc3ccccc3c2-c2ccccc2)cc1	-21%	28	-21%	-18%	-6%	?
CC1(C)C2CCC1(CS(=O)(=O)NCc1ccc(C(F)(F)F)cc1)C(=O)C2 (centres undefined)	-19%	-23	?	-18%	.	12µM*
O=C(NC(=S)Nc1ccccc1)c1cc(-c2ccccc2)nc2ccccc12	-11%	24	29µM*	-6%	?	?
Cc1ccc(S(=O)(=O)N2[C@H](CC(=O)OCc3ccccc3)OC[C@@H]2C)cc1	-3%	22	-30%	3%	7%	?
O=C(CCCN1C(=O)/C(=C/c2ccccc2)SC1=S)Nc1ccccc1O	?	-93*	?	?	20%	?
CC(C)CCNC(=O)CSc1c2c(nc3ccc(Cl)cc13)CCCC2	.	.	?	.	-10%	?
CCOC(=O)N1CCN(C(=O)CSc2nc3c(cnn3-c3ccc(C)cc3)c(=O)[nH]2)CC1	-3%	9	?	-4%	16%	?
Clc1ccc(-c2nc3ccccn3c2CN2CCCCC2)cc1	-1%	5	?	0%	-4%	?
SMILES	HT1080 IDH1KD tx	IL-1B inflam inh	DT40 TDP1 CPT	HT1080-NT tox	12-LOX inh	TDP1 cell noCPT
Cc1ccc(CN2C(=O)C3(c4ccccc42)N(c2cccc(F)c2)C(=O)CS3(=O)=O)cc1 (centres undefined)	.	.	15µM*	.	-11%	?
COc1ccc(CC(=O)N2CCN(c3nc(-c4ccc(Cl)cc4)no3)CC2)cc1OC	.	.	.	.	26%	.
COc1ccc(-c2nc(C(=O)Nc3cccc(C(C)=O)c3)nn2-c2ccccc2Cl)cc1	.	.	18µM*	.	-14%	16µM*
CN1CCc2c(sc3nc(SCC(=O)N4CCCCC4)n(-c4ccccc4)c(=O)c23)C1	-4%	18	?	-6%	91%	-26%
Cn1nc(C(=O)N(Cc2ccc3c(c2)OCO3)C2CCCC2)c2ccccc2c1=O	.	.	.	.	20%	.
COc1ccc(-n2nc(C3CCCN(C(=O)Cc4ccccn4)C3)[nH]c2=O)cc1 (centres undefined)	.	.	.	.	-8%	.
COc1ccc(-c2cnc3n2CCCCC3)cc1	-6%	-14	?	0%	278%	23µM*
CCN(CC)c1ccc(/C=C/c2nccc3ccccc23)cc1	.	.	?	.	.	13µM*
C=CCn1c(CCCNC(=O)c2ccccc2OC)nc2ccccc21	-5%	-22	?	8%	.	?
COc1cccc(-c2cc(C(=O)NCCC(C)n3ccnc3)[nH]n2)c1 (centres undefined)	.	.	.	.	61%	.
COc1cc(OC)cc(C(=O)NCCc2csc(-c3cccc(C)c3)n2)c1	.	.	15µM*	.	-12%	16µM*
CC1(C)C2CCC1(CS(=O)(=O)NCc1ccc(S(N)(=O)=O)cc1)C(=O)C2 (centres undefined)	10%	30	1%	8%	-8%	0%
O=C1CN(C(=O)c2c(F)cccc2F)C(c2ccccc2)c2cc(Br)ccc2N1 (centres undefined)	?	-19	?	?	-30%	?
COc1ccccc1-c1nnc(SCC(=O)NCc2c(C)c(Cl)cc(C(C)C)c2O)o1	16µM*	-12	29µM*	?	13%	?
Cc1ccc(S(=O)(=O)C(C#N)c2nc3ccccc3nc2N2CCCC2)cc1 (centres undefined)	0%	7	-29%	-3%	?	?
CCN(CC)C(=O)[C@H]1C[C@H](CC(=O)NCC23CC4CC(CC(C4)C2)C3)C(=O)N2CCc3c([nH]c4ccc(Cl)cc34)[C@]12C	1%	-69*	16µM*	-1%	?	18µM*
Cc1cccc(S(=O)(=O)C(C#N)c2nc3ccccc3nc2N2CC(C)OC(C)C2)c1 (centres undefined)	-1%[9.24 µM]	42	26µM*	-27%	?	26µM*
CCOC(=O)c1ccc(NC(=O)Cn2nnc3ccccc32)cc1	-5%	15	23µM*	0%	338%	10µM*
CCc1ccc2occ(CC(=O)Nc3nnc(SC)s3)c2c1	.	.	-18%	.	-4%	2%
